A short description of assay [1]: NCI Yeast Anticancer Drug Screen. Data for the rad50 strain (AID 155).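 Note: 0% = growth of vehicle-only cultures of the same strain.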 Conditions: S. cerevisiae rad50 strain growth inhibition; at 50.0 µM; active compounds read high. The method in brief: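 Compounds were tested on a yeast strain with an engineered DNA damage repair alteration; the reported value is growth inhibition normalised to vehicle treatment.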
Assay [2] can be described thus: NCI Yeast Anticancer Drug Screen. Data for the mec2-1 strain (AID 157). Particulars: S. cerevisiae mec2-1 strain, at 50.0 µM, active compounds read high. In a few lines: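 Yeast mec2-1 mutant treated with compound. Readout: growth inhibition vs vehicle controls.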
Assay [3] is described as follows: NCI Yeast Anticancer Drug Screen. Data for the sgs1 mgt1 strain (AID 161).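 Note: 0% = growth of cultures given vehicle only.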 Conditions: S. cerevisiae sgs1 mgt1 strain, at 50.0 µM, active compounds read high. In a few lines: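 Test agents were incubated with a DNA-repair-mutant yeast strain. Growth was then read and compared against vehicle-treated controls.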
The nature of assay [4]: NCI Yeast Anticancer Drug Screen. Data for the cln2 rad14 strain (AID 165).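 Note: 0% = growth equal to vehicle treated cultures.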 Particulars: S. cerevisiae cln2 rad14 strain, at 50.0 µM, active compounds read high. The method in brief:
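cln2 rad14 yeast strain; compound exposure; growth inhibition read vs vehicle controls.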

A short description of assay [5]: NCI Yeast Anticancer Drug Screen. Data for the bub3 strain (AID 167). Conditions: S. cerevisiae bub3 mutant strain, at 50.0 µM, active compounds read high. The method in brief: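 Growth of a checkpoint-deficient yeast mutant is measured after compound exposure. Values represent inhibition relative to vehicle.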
A short description of assay [6]: NCI Yeast Anticancer Drug Screen. Data for the mlh1 rad18 strain (AID 175). Conditions: S. cerevisiae mlh1 rad18 strain growth inhibition; at 50.0 µM; active compounds read high. In a few lines:
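Yeast w/ defined DNA-repair lesions; compound exposure; growth vs vehicle controls → % inhibition.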

This is part of a sample that, as a whole, favours compounds with a hit. Of some 79,000 tested, about 15% had one in any assay. Unmarked numbers belong to inactive results. Activity calls are given as the source filed them. Cut-off read from the data, not from the text of the source: active = growth inhibition above about 70%; inactive = the rest.

Take `CC(C)(C)CC(C)(C)c1cc2c(O)c(c1)Cc1cc(C(C)(C)CC(C)(C)C)cc(c1O)Cc1cc(C(C)(C)CC(C)(C)C)cc(c1O)Cc1cc(C(C)(C)CC(C)(C)C)cc(c1O)Cc1cc(C(C)(C)CC(C)(C)C)cc(c1O)C2`: the growth inhibition in assay [1] was 20.5%; in assay [2], 33.4%; in assay [3], 8.75%; in assay [4], 31.4%; in assay [5] it was 6.3%; in assay [6], 24.2%.

For `C=CCOC(=O)Nc1ccc(S(=O)(=O)CC)cc1`, the growth inhibition was -0.95% in assay [1]; 5.95% in assay [2]; -4.55% in assay [3]; -21.6% in assay [4]; 22.8% in assay [5]; -1.65% in assay [6].

For the molecule `O/N=C/c1ccccn1`, the growth inhibition was -0.95% in assay [1]; -31.9% in assay [2]; -5.6% in assay [3]; 6.85% in assay [4]; -9.5% in assay [5]; 0% in assay [6].

In the case of `NC(=S)N/N=C(\Cc1nc2ccc(Cl)cc2[nH]c1=O)C(=O)Nc1ccc(Cl)cc1`, the growth inhibition is -17.9% in assay [1]; 2.35% in assay [2]; -23.9% in assay [3]; -10.2% in assay [4]; -15.4% in assay [5]; -9.05% in assay [6].

Turning to `CCN(CC)CCNCc1c[nH]c(=S)[nH]c1=O`, the growth inhibition in assay [1] is -7.25%; in assay [2], -1%; in assay [3], -19.4%; in assay [4], -1.05%; in assay [5], 1.35%; in assay [6] it was -9.45%.

`COc1ccc(S(=O)(=O)Nc2cccc(C(F)(F)F)c2)cc1`: the growth inhibition in assay [1] was 99% (active); in assay [2] it was 99.7% (active); in assay [3], 99.5% (active); in assay [4], 98.5% (active); in assay [5] it was 99.3% (active); in assay [6] it was 99.5% (active).

Take `O=C(O)CSc1n[nH]c(-c2ccccc2O)n1`: the growth inhibition was -1.1% in assay [1]; 2.5% in assay [2]; 17.8% in assay [3]; 17.5% in assay [4]; 9.6% in assay [5]; 7.25% in assay [6].

For `Cc1ccc(C)c(NC(=O)Nc2ccc(Nc3ccccc3)cc2)c1`, the growth inhibition in assay [1] is -6.3%; in assay [2], 12.8%; in assay [3], 15.8%; in assay [4] it was -18.4%; in assay [5], 17.1%; in assay [6] it was 33%.

As for `CC(C)NC(=O)OCc1c(COC(=O)NC(C)C)c(-c2ccc(Cl)c(Cl)c2)n2c1C[C@@H](O)C2`, the growth inhibition was 17.3% in assay [1]; 20% in assay [2]; 21.5% in assay [3]; 38.4% in assay [4]; 11.5% in assay [5]; -44.4% in assay [6].

For `Cc1nn(C(=O)Cc2ccccc2)c2c1C(c1ccc([N+](=O)[O-])cc1)SC(N)=N2` (stereo not given), the growth inhibition in assay [1] is 11.4%; in assay [2], 9.9%; in assay [3] it was 22.4%; in assay [4] it was 15.8%; in assay [5], 8.15%; in assay [6] it was 9.75%.

Take `COC(=O)c1ccccc1NC(=O)c1cccc(Cl)c1`: the growth inhibition in assay [1] is 20.9%; in assay [2], 6.85%; in assay [3] it was 20.6%; in assay [4] it was 16%; in assay [5], 30.4%; in assay [6], 23.7%.

As for `O=C(O)c1ccc(/C=N\N(CCO)C2=NCCN2)cc1`, the growth inhibition is 0% in assay [1]; -4% in assay [2]; -23.8% in assay [3]; -31.5% in assay [4]; -0.35% in assay [5]; 6.4% in assay [6].

For `Cc1cc(=O)[nH]c(=S)n1-c1nc2ccccc2o1`, the growth inhibition is -11.2% in assay [1]; 7.65% in assay [2]; -0.8% in assay [3]; -9.55% in assay [4]; -27.6% in assay [5]; 12.8% in assay [6].

Consider `O=C1CCCC2=C1CC1=C(CCCC1=O)N2c1ccccc1`, for which the growth inhibition in assay [1] was -28.5%; in assay [2], -20.9%; in assay [3], 8.7%; in assay [4] it was -0.75%; in assay [5], 12.6%; in assay [6] it was 12.6%.

As to `OCCCOc1ccc2ccccc2c1`, the growth inhibition in assay [1] was 21.4%; in assay [2], 10.2%; in assay [3], 28.4%; in assay [4], 3.95%; in assay [5] it was -7.25%; in assay [6], 9.85%.

As to `NNC(=O)Cc1c[nH]c2ccccc12`, the growth inhibition was 7.1% in assay [1]; 9.4% in assay [2]; 5.85% in assay [3]; -7.55% in assay [4]; 6% in assay [5]; 2.25% in assay [6].

In the case of `COc1ccc(C23CCCC(=O)C2C2C(=O)CCCC23c2ccc(OC)cc2)cc1` (stereo not given), the growth inhibition was 47.4% in assay [1]; -0.85% in assay [2]; 4.4% in assay [3]; 10.6% in assay [4]; 5.25% in assay [5]; 13.1% in assay [6].

On to `CCOC(NCc1ccc(OC)c(OC)c1)OCC`, for which the growth inhibition in assay [1] is 3.6%; in assay [2] it was -11.8%; in assay [3], 6.45%; in assay [4], 3.55%; in assay [5] it was 17.1%; in assay [6] it was 11.3%.

As for `C/C=C/C=C/C(=O)CCC1(C)OC(=O)C(C)=C1O` (stereo not given), the growth inhibition in assay [1] is -0.9%; in assay [2] it was 0.45%; in assay [3], 2.4%; in assay [4], -4.35%; in assay [5] it was -3.45%; in assay [6], 6.25%.

Take `CCOC(=N)c1cn(C2OC(CO)C(O)C2O)c2nc[nH]c(=O)c12` (stereo not given): the growth inhibition is 3.35% in assay [1]; -5.25% in assay [2]; 11.2% in assay [3]; 23.4% in assay [4]; 16.2% in assay [5]; 0.4% in assay [6].

For the origin of these results see PubChem BioAssay (NCI).
